This is an account of results in article PMC11066047.

Experiment [1] deals with Eukaryotic translation initiation factor 3 subunit A (UniProt P38249). As to the kind of experiment: cross-link between two proteins; cross-linking mass spectrometry.
For a further experiment, the target named is Histone H3 (UniProt P61830). The description is as above.
Experiment [2] concerns the target Nucleolar complex protein 14 (UniProt Q99207). Briefly: cross-link between two proteins.
For experiment [3], the target named is Something about silencing protein 10 (UniProt Q12136). As to the kind of experiment: cross-link between two proteins.
Experiment [4] concerns the target Small ribosomal subunit protein bS1m (UniProt Q02950). As to the kind of experiment: cross-link between two proteins; cross-linking mass spectrometry.
Experiment [5] has as its target Small ribosomal subunit protein uS8m (UniProt Q03799). The description is as above.

Chain of Eukaryotic translation initiation factor 3 subunit A (P38249 whole entry): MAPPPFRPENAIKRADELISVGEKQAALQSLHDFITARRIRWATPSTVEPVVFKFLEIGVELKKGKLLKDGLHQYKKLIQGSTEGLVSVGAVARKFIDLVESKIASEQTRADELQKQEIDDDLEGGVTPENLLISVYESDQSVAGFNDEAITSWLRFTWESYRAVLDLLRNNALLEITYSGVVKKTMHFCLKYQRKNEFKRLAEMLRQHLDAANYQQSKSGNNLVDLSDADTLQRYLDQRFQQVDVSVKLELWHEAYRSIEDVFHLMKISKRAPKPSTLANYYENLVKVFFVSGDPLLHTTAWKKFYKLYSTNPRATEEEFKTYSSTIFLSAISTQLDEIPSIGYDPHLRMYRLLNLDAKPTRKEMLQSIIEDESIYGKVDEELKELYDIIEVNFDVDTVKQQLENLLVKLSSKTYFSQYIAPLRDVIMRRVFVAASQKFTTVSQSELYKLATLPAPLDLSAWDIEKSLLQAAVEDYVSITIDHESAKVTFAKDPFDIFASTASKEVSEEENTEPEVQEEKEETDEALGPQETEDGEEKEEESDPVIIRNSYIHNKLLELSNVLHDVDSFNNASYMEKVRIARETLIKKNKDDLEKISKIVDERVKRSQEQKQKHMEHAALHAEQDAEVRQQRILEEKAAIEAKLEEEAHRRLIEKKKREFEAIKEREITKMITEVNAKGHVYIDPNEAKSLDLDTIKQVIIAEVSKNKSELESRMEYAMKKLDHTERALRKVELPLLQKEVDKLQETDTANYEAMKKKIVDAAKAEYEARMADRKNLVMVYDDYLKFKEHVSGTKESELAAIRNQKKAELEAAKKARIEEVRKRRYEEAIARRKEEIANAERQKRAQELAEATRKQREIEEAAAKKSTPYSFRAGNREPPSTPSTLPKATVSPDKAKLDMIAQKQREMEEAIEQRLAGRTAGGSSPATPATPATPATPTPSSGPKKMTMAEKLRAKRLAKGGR

On to “Eukaryotic translation initiation factor 3 subunit B, P06103”, for which the “listed as a hit” value in experiment [1] is recorded as “yes”. With Histone H4, P02309, in the experiment with Histone H3, the “listed as a hit” value is “yes”. Turning to “Ribosomal RNA small subunit methyltransferase NEP1, Q06287”, the “listed as a hit” value in experiment [2] and in experiment [3] was “yes” each time. With “Small ribosomal subunit protein bS18m, P40033”, the “listed as a hit” value in experiment [4] is given as “yes”. With “Small ribosomal subunit protein mS23, P40496”, the “listed as a hit” value in experiment [5] is reported as “yes”.
